Measurements from paper PMC5540273 (PLoS ONE, 2017).

Legend:
Details in all cases: concentration: 1 μM,replicates: in singlicate; n = 1
[1] = tested on: JAK1(JH2domain-pseudokinase)
[2] = tested on: JAK2(JH1domain-catalytic)
[3] = tested on: JAK3(JH1domain-catalytic)
JNK1 = tested on: T1, JNK1
T1 construct: gene MAPK8

JNK2 = tested on: T2, JNK2
T2 construct: gene MAPK9

JNK3 = tested on: T3, JNK3
T3 construct: gene MAPK10

KIT-autoinhibited = tested on: KIT-autoinhibited
KIT = tested on: KIT
LATS1 = tested on: LATS1
LATS2 = tested on: LATS2
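Also: KINOMEscan kinase panel screen.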

Row | Compound | %Inh [1] | %Inh [2] | %Inh [3] | %Inh (JNK1) | %Inh (JNK2) | %Inh (JNK3) | %Inh (KIT-autoinhibited) | %Inh (KIT) | %Inh (LATS1) | %Inh (LATS2)
1 | O=C1NCCc2[nH]c(-c3ccncc3)cc21 | 26% | 73% | 87% | 30% | 24% | 45% | 0% | 14% | 23% | 34%
2 | C[C@@H]1CCN(C(=O)N2CCCC2)C[C@@H]1N(C)c1ncnc2[nH]ccc12 | 31% | 100% | 99.6% | 14% | 8% | 3% | 23% | 0% | 0% | 10%
3 | O=C(Nc1ccc(Oc2ccc3nc(NC(=O)C4CC4)cn3n2)c(F)c1)c1cccn(-c2ccccc2)c1=O | 0% | 0% | 0% | 0% | 0% | 0% | 0% | 100% | 0% | 0%
4 | Cn1ccc2ncnc(Oc3ccc(NC(=O)Nc4cccc(C(F)(F)F)c4)c(Cl)c3)c21 | 45% | 11% | 25% | 9% | 0% | 0% | 37% | 100% | 9% | 0%
5 | Cc1ccc(Nc2ccnc(Nc3ccc4c(c3)CS(=O)(=O)C4)n2)cc1O.Cl [GW579362] | 99.1% | 99.1% | 98.2% | 98.4% | 87% | 95.1% | 41% | 99.8% | 0% | 21%
6 | CC(C(=O)NC1CCN(c2ccnc(Nc3ccc(F)cc3)n2)C1)c1ccc(Cl)cc1 (stereo not shown) [GSK1379713] | 0% | 7% | 0% | 2% | 0% | 0% | 0% | 10% | 0% | 0%
7 | CCN1CCN(CCCC(=O)Nc2n[nH]c3nc(-c4ccc(O)cc4)c(Br)cc23)CC1 [SB-731579] | 0% | 80% | 87% | 55% | 38% | 34% | 15% | 31% | 0% | 0%
8 | C[C@@H]1CNc2c(sc3ccc4nc(-c5ccc(O)cc5)ccc4c23)C(=O)N1 | 36% | 53% | 94.6% | 18% | 0% | 6% | 0% | 54% | 17% | 13%
9 | COc1cc2nccc(Nc3ccc(Oc4ccccc4)cc3)c2cc1OC.Cl [GI261656] | 0% | 100% | 0% | 4% | 10% | 0% | 0% | 79% | 0% | 9%
10 | C[C@@H](Oc1cc(-n2cnc3cc(-c4cnn(C)c4)ccc32)sc1C(N)=O)c1ccccc1Cl [GSK580432] | 0% | 86% | 96.9% | 0% | 31% | 16% | 0% | 96.4% | 0% | 2%
11 | NC(=O)c1ccc(-c2cc3ncnc(SCC(=O)O)c3s2)cc1 | 50% | 0% | 22% | 22% | 0% | 0% | 22% | 68% | 0% | 0%
12 | Cn1ccc2ncnc(Oc3ccc(NC(=O)Nc4cccc(C(F)(F)F)c4)c(F)c3)c21 | 7% | 6% | 29% | 11% | 0% | 0% | 75% | 100% | 15% | 0%
13 | COC(=O)c1cccc(NC(=O)NC2CCN(c3ccnc(NCc4ccc(F)cc4)n3)CC2)c1 [GSK1379860] | 0% | 6% | 0% | 7% | 23% | 3% | 0% | 7% | 0% | 0%
14 | Cc1cccc2c(-c3ccncc3)c(-c3ccc(F)cc3)nn12.Cl [GW461487] | 19% | 0% | 0% | 48% | 90% | 94% | 0% | 4% | 0% | 13%
15 | O=c1[nH]cc(-c2ccc(O)cc2)c2sc(-c3ccncc3)cc12 [GSK1033723] | 0% | 33% | 51% | 0% | 0% | 0% | 0% | 27% | 0% | 24%
16 | CN(c1cccc(CNc2nc(Nc3ccc4c(c3)CC(=O)N4)ncc2C(F)(F)F)c1)S(C)(=O)=O | 79% | 98.1% | 100% | 40% | 31% | 35% | 31% | 57% | 29% | 24%
17 | CCOC(=O)N1CCC(n2cnc(-c3ccc(F)cc3)c2-c2ccnc(N)n2)CC1 [SB-219952] | 42% | 32% | 0% | 77% | 96.8% | 98.4% | 8% | 40% | 0% | 0%
18 | Cc1ccc(CC(=O)N2CCc3cc(-c4cn(C)c5ncnc(N)c45)ccc32)cc1 [GSK2634758] | 0% | 0% | 0% | 13% | 12% | 0% | 0% | 98.6% | 0% | 9%
19 | CCn1c(-c2nonc2N)nc2cncc(CNC3CCNCC3)c21.Cl [SB-747651] | 0% | 19% | 0% | 25% | 6% | 3% | 0% | 0% | 0% | 53%
20 | Cl.Cl.NC[C@H](CC1CCCCC1)NC(=O)c1ccc(-c2ccnc3[nH]ccc23)s1 [GSK1581428] | 0% | 97.2% | 99.7% | 18% | 11% | 8% | 0% | 65% | 89% | 95.3%
21 | COC(=O)Nc1nc2cc(Oc3ccc(NC(=O)Nc4cc(C(F)(F)F)ccc4Cl)cc3)ccc2[nH]1.Cl [GW697465] | 0% | 25% | 0% | 20% | 61% | 8% | 0% | 100% | 100% | 0%
22 | COc1cccc(CNC(=O)NC2CCN(c3ccnc(Nc4cc(OC)c(OC)c(OC)c4)n3)C2)c1 (stereo not shown) [GSK1379765] | 11% | 89% | 0% | 29% | 9% | 25% | 0% | 60% | 0% | 5%
